Measurements as given in PubChem BioAssay AID2410 (Southern Research Specialized Biocontainment Screening …, 2010).
Hit rate of the full screen: of about 2,500 compounds, about 2,100 (84%) were called active.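 Rule for the calls: active = toxic compounds, whose cell viability fell below 70% of untreated control cells; inactive = the rest.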 The set was probably picked from earlier hits. A selection follows. A call without a number means that no potency is given here. Potency and affinity values are given separately.

Assay: viability of uninfected HEp-2 cells – cell-based, HTS, cytotoxicity control for RSV inhibitor project, dose response (AID 2410);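 note: cells exposed to compound for six days before readout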
Settings: HEp-2 viability, luminescence, cytotoxicity counter-screen; series mostly up to 50 µM
With `Nc1ccc(Cl)c[n+]1Cc1cccc2cccnc12` the outcome was “inactive”. In the case of `N#C/C(=C\c1ccncc1)c1nc2c(s1)CCCC2`, the outcome is reported as “inactive”. With `COc1ccc2ccc(=O)oc2c1` the outcome was “inactive”. For `Cc1c(CC(=O)N2CCN(C(=O)C3COc4ccccc4O3)CC2)c(=O)oc2cc(O)cc(O)c12` (stereo unspecified), the outcome was “inactive”. In the case of `Cc1cc(S(=O)(=O)N2CCCC2)ccc1OCC(=O)Nc1ccccc1`, the outcome is reported as “inactive”. For `CC(=O)c1ccc2c(ccc3ccccc32)c1`, the outcome was “inactive”. With `COCCCNC(=O)c1ccc(Cn2c(=O)c3ccccc3n(Cc3ccc(C)cc3)c2=O)cc1` the outcome was “inactive”. For `CC(=O)c1c(C)nc(-c2ccc(Cl)cc2)nc1N=CN(C)C`, the outcome was “inactive”. With `O=C1c2ccccc2C(Nc2cccnc2)N1Cc1ccc2c(c1)OCO2` (stereo unspecified) the outcome was “inactive”. In the case of `Cc1ccc2[nH]c(=O)c(COC(=O)c3ccccn3)cc2c1`, the outcome is reported as “inactive”. In the case of `COc1ccc(NC(=O)C2(c3ccc(NC(=O)c4ccc(OC)cc4)cc3)CCCC2)cc1`, the outcome is reported as “inactive”. With `Nc1nnnn1/N=C/c1ccc(O)cc1` the outcome was “inactive”. With `COCCn1c(-c2ccc(Cl)cc2Cl)nc2c(c(=O)c3ccccc3n2C)c1=O` the outcome was “inactive”. For `CCCCCC(=O)Nc1nc(C)c(-c2csc(Nc3cc(Cl)ccc3OC)n2)s1`, the outcome was “inactive”. In the case of `O=C(NC(C(=O)N/N=C/c1cccnc1)c1n[nH]c(=O)c2ccccc12)c1ccccc1` (stereo unspecified), the outcome is reported as “inactive”. For `O=C(NCCSCc1c(F)cccc1Cl)Nc1ccccc1`, the outcome was “inactive”. For `Cc1nc2cc(Cl)c(Cl)cc2n1-c1ccccn1`, the outcome was “inactive”. In the case of `Cc1ccc([N+](=O)[O-])cc1S(=O)(=O)Nc1cccc(-c2ccc(N3CCOCC3)nn2)c1`, the outcome is reported as “inactive”. With `Cc1c(-c2nc(N)nc(Nc3ccc(F)cc3)n2)oc2ccccc12` the outcome was “inactive”. With `COC(=O)c1ccc(Nc2nnc(-c3ccc(C)c(S(=O)(=O)NCC4CCCO4)c3)c3ccccc23)cc1` (stereo unspecified) the outcome was “inactive”. For `O=C(CSc1nc2ccccc2c2nc3ccccc3n12)NCc1ccco1`, the outcome was “inactive”. With `CCCc1cc(-n2cnc3ccccc32)n2c(nc3ccccc32)c1C#N` the outcome was “inactive”. With `Cc1ccc2cc3cc(C(=O)N4CCCCCC4)oc3nc2c1` the outcome was “inactive”. With `Cc1sc(=NC(=O)c2ccco2)n(C)c1-c1ccc(Cl)cc1` the outcome was “inactive”. With `Cn1cc(C(N)=O)c2ccccc21` the outcome was “inactive”. For `Cc1ccc(C)c(NC(=O)CSc2nc3c(oc4ccccc43)c(=O)n2-c2ccccc2)c1`, the outcome was “inactive”. With `O=C(Nc1ccon1)c1sc2cc(F)ccc2c1Cl` the outcome was “inactive”. In the case of `Cc1ccc(/C=N\NC(=O)C2CN(S(=O)(=O)c3ccccc3)CCN2S(=O)(=O)c2ccccc2)cc1` (stereo unspecified), the outcome is reported as “inactive”. For `C/C(N)=C(/C#N)C(=O)CSc1cc(C)c2cc(C)cc(C)c2n1`, the outcome was “inactive”. For `C/C(N)=C(/C#N)C(=O)CSc1ncnc2ccccc12`, the outcome was “inactive”. In the case of `COc1ccc(CN2C(=O)c3cccnc3C2Nc2ccc(OC)c(Cl)c2)cc1` (stereo unspecified), the outcome is reported as “inactive”.
